40 molecules from PubChem BioAssay (Tox21) can be followed below.

Each structure is given as a SMILES string. Calls of active or inactive are those of the source. A call without a number means that no potency is given here. Calls come from the whole dose curve; as a rule, active = well fitted curve in the direction sought with a large enough effect in the repeat runs; inconclusive = weak or mixed curves; inactive = flat fitted curve, though single readings scatter.

The nature of one assay: qHTS assay to test for compound auto fluorescence at 460 nm (blue) in HEK293 cell free culture (AID 720681). Note: potency is the fitted concentration of half-maximal effect. The conditions noted are these: cell-free medium, autofluorescence 405/460 nm (blue); series mostly up to 46 µM. A digest of the protocol:
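Blue fluorescence (Ex 405/Em 460 nm, triamterene-equivalent) was read immediately after pin transfer of compound or DMSO into medium (DMEM, 10% FBS) without cells.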
On the technique in general: Quantitative high-throughput screening tests each substance at several concentrations.
In the case of `CC(C)=CCN1CC[C@]2(C)c3cc(O)ccc3C[C@H]1[C@H]2C`, the Potency result is “inactive”.
Turning to `CN[C@@]1(c2ccccc2Cl)CCCCC1=O`, the Potency entry is “inactive”.
On the same count and under the same terms, under `CCNC1(c2cccs2)CCCCC1=O` (stereo not given) stands “inactive”; under `CNC(C)CC1CCCCC1` (stereo not given), “inactive”; under `CCC1(c2ccccc2)C(=O)NC(=O)N(C)C1=O` (stereo not given), “inactive”.
Same read-out and setting: the value for `COc1cc([C@@H]2c3cc4c(cc3[C@@H](O)[C@H]3COC(=O)[C@H]23)OCO4)cc(OC)c1O` was “inactive”.
`CN1CC[C@@]23CCCC[C@@H]2[C@@H]1Cc1ccc(O)cc13`: the Potency result was “inactive”.
On the same count and under the same terms, the value for `CNC(C)Cc1ccccc1` (stereo not given) was “inactive”.
The same measure, in the same setting: under `CN[C@@H](C)Cc1ccccc1` stands “inactive”; under `CCCCNC(C)(C)[P+](=O)O`, “inactive”.
On the same count and under the same terms, the value for `O=C1C[C@@H]2OCC=C3CN4CC[C@]56c7ccccc7N1[C@H]5[C@H]2[C@H]3C[C@H]46` (tested in a mixture with another compound) was “inactive”; that for `O=c1ccc2cc(O[C@@H]3O[C@H](CO)[C@@H](O)[C@H](O)[C@H]3O)c(O)cc2o1` was 8.91 µM (active).
Consider `C/C=C(\CC)C(=O)NC(N)=O`, for which the Potency result is “inactive”.
The same measure, in the same setting: the value for `C[C@]12CCC(=O)C[C@@H]1CC[C@@H]1[C@@H]2CC[C@@]2(C)[C@H]1CC[C@]2(C)O` was “inactive”.
On the same count and under the same terms, the value for `Cc1nnc2n1-c1ccc(Cl)cc1C(c1ccccc1)=NC2` was “inactive”; that for `N#CC(C#N)=Cc1cc(O)c(O)c(O)c1` was “inactive”; that for `CCCSc1cc(OC)c(CCN)cc1OC` was “inactive”.
For the molecule `O=C(O)CCCO`, the Potency entry was “inactive”.
On the same count and under the same terms, the value for `Oc1ccc2c3c1O[C@H]1[C@@H](O)C=C[C@H]4[C@H](C2)NCC[C@@]341` was “inactive”; that for `O=P1(N(CCCl)CCCl)NC(OO)CCO1` (stereo not given) was “inactive”; that for `COC(=O)[C@H]1[C@@H](OC(=O)c2ccccc2)C[C@@H]2CC[C@H]1N2C` was “inactive”.
Same read-out and setting: the value for `O=C1CN=C(c2ccccc2)c2cc(Cl)ccc2N1` was “inactive”; that for `C=C[C@H]1CN2CC[C@H]1C[C@H]2[C@H](OC(=O)OCC)c1ccnc2ccc(OC)cc12` was “inactive”.
On the same count and under the same terms, under `CCc1cc(OC)c(C[C@@H](C)N)cc1OC` stands “inactive”.
Take `CC(C)[C@H]1C(=O)N2CCC[C@H]2[C@]2(O)O[C@](NC(=O)[C@@H]3C[C@@H]4c5cccc6[nH]cc(c56)C[C@H]4N(C)C3)(C(C)C)C(=O)N12`: the Potency result was “inactive”.
Turning to `C[C@]12CC[C@H]3[C@@H](CCC4=C(Cl)C(=O)CC[C@@]43C)[C@@H]1CC[C@@H]2O`, the Potency entry was “inactive”.
Still for that read-out and setting: the value for `Clc1ccc(C(Cn2ccnc2)OCc2csc3c(Cl)cccc23)c(Cl)c1` (stereo not given) was “inactive”; that for `C[C@@H]1[C@@H]2Cc3ccc(O)cc3[C@@]1(C)CCN2CC1CC1` was “inactive”.
As for `C[C@@H]1[C@H]2Cc3ccc(O)cc3[C@]1(C)CCN2C`, the Potency entry was “inactive”.
Same read-out and setting: under `CC(C)C[C@H]1C(=O)N2CCC[C@H]2[C@]2(O)O[C@](NC(=O)[C@@H]3C[C@@H]4c5cccc6[nH]cc(c56)C[C@H]4N(C)C3)(C(C)C)C(=O)N12` stands “inactive”.
Still for that read-out and setting: the value for `[H+].[H+].[Hg+2].[O-]B([O-])[O-].[c-]1ccccc1` was “inactive”; that for `C=CCC1([C@@H](C)CCC)C(=O)NC(=O)NC1=O` was “inactive”.
Same read-out and setting: the value for `c1ccc2c(c1)Sc1ccccc1N2C[C@@H]1CN2CCC1CC2` was “inactive”; that for `C[C@@H](Cc1ccccc1)NCCC(c1ccccc1)c1ccccc1` was “inactive”; that for `CC[C@H]1[C@@H]2C[C@H]3[C@@H]4N(C)c5ccccc5[C@]45C[C@@H](C2[C@H]5O)N3[C@@H]1O` (stereo not given in full) was “inactive”.
Turning to `CC(N)Cc1ccc2c(c1)OCO2` (stereo not given), the Potency entry is “inactive”.
On the same count and under the same terms, under `CN1c2ccccc2C(NCCCCCCC(=O)O)c2ccc(Cl)cc2S1(=O)=O` (stereo not given) stands “inactive”.
The same measure, in the same setting: the value for `CN[C@]1(c2ccccc2Cl)CCCCC1=O` was “inactive”; that for `C[C@]12CC[C@@H]3c4ccc(OC(=O)N(CCCl)CCCl)cc4CC[C@H]3[C@@H]1CC[C@@H]2OP(=O)(O)O` was “inactive”; that for `CC(=O)[C@@]1(O)CC[C@H]2[C@@H]3CCC4=CC(=O)CC[C@]4(C)C3(F)[C@@H](O)C[C@@]21C` (stereo not given in full) was “inactive”.

The nature of another assay: qHTS assay to test for compound auto fluorescence at 535 nm (green) in HEK293 cell free culture (AID 720682). Conditions: cell-free medium, green autofluorescence 485/535 nm; series mostly up to 46 µM. A digest of the protocol: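 DMEM + 10% FBS, cell-free; cpd or DMSO pinned in; Ex485/Em535 read; output as fluorescein-equivalent signal.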
As for `CC(C)=CCN1CC[C@]2(C)c3cc(O)ccc3C[C@H]1[C@H]2C`, the Potency entry was “inactive”.
The same measure, in the same setting: under `CN[C@@]1(c2ccccc2Cl)CCCCC1=O` stands “inactive”.
The same measure, in the same setting: the value for `CCNC1(c2cccs2)CCCCC1=O` (stereo not given) was “inactive”; that for `CNC(C)CC1CCCCC1` (stereo not given) was “inactive”.
Still for that read-out and setting: under `CCC1(c2ccccc2)C(=O)NC(=O)N(C)C1=O` (stereo not given) stands “inactive”; under `COc1cc([C@@H]2c3cc4c(cc3[C@@H](O)[C@H]3COC(=O)[C@H]23)OCO4)cc(OC)c1O`, “inactive”; under `CN1CC[C@@]23CCCC[C@@H]2[C@@H]1Cc1ccc(O)cc13`, “inactive”.
As for `CNC(C)Cc1ccccc1` (stereo not given), the Potency entry was “inactive”.
Still for that read-out and setting: under `CN[C@@H](C)Cc1ccccc1` stands “inactive”.
The same measure, in the same setting: the value for `CCCCNC(C)(C)[P+](=O)O` was “inactive”; that for `O=C1C[C@@H]2OCC=C3CN4CC[C@]56c7ccccc7N1[C@H]5[C@H]2[C@H]3C[C@H]46` (tested in a mixture with another compound) was “inactive”; that for `O=c1ccc2cc(O[C@@H]3O[C@H](CO)[C@@H](O)[C@H](O)[C@H]3O)c(O)cc2o1` was “inactive”.
On the same count and under the same terms, under `C/C=C(\CC)C(=O)NC(N)=O` stands “inactive”; under `C[C@]12CCC(=O)C[C@@H]1CC[C@@H]1[C@@H]2CC[C@@]2(C)[C@H]1CC[C@]2(C)O`, “inactive”.
Take `Cc1nnc2n1-c1ccc(Cl)cc1C(c1ccccc1)=NC2`: the Potency result is “inactive”.
The same measure, in the same setting: under `N#CC(C#N)=Cc1cc(O)c(O)c(O)c1` stands “inactive”; under `CCCSc1cc(OC)c(CCN)cc1OC`, “inactive”.
On the same count and under the same terms, under `O=C(O)CCCO` stands “inactive”; under `Oc1ccc2c3c1O[C@H]1[C@@H](O)C=C[C@H]4[C@H](C2)NCC[C@@]341`, “inactive”.
On the same count and under the same terms, the value for `O=P1(N(CCCl)CCCl)NC(OO)CCO1` (stereo not given) was “inactive”; that for `COC(=O)[C@H]1[C@@H](OC(=O)c2ccccc2)C[C@@H]2CC[C@H]1N2C` was “inactive”; that for `O=C1CN=C(c2ccccc2)c2cc(Cl)ccc2N1` was “inactive”.
For the molecule `C=C[C@H]1CN2CC[C@H]1C[C@H]2[C@H](OC(=O)OCC)c1ccnc2ccc(OC)cc12`, the Potency entry is “inactive”.
With `CCc1cc(OC)c(C[C@@H](C)N)cc1OC`, the Potency result is “inactive”.
For the molecule `CC(C)[C@H]1C(=O)N2CCC[C@H]2[C@]2(O)O[C@](NC(=O)[C@@H]3C[C@@H]4c5cccc6[nH]cc(c56)C[C@H]4N(C)C3)(C(C)C)C(=O)N12`, the Potency result was “inactive”.
The same measure, in the same setting: the value for `C[C@]12CC[C@H]3[C@@H](CCC4=C(Cl)C(=O)CC[C@@]43C)[C@@H]1CC[C@@H]2O` was “inactive”.
Still for that read-out and setting: under `Clc1ccc(C(Cn2ccnc2)OCc2csc3c(Cl)cccc23)c(Cl)c1` (stereo not given) stands “inactive”.
The same measure, in the same setting: the value for `C[C@@H]1[C@@H]2Cc3ccc(O)cc3[C@@]1(C)CCN2CC1CC1` was “inactive”.
With `C[C@@H]1[C@H]2Cc3ccc(O)cc3[C@]1(C)CCN2C`, the Potency entry was “inactive”.
Still for that read-out and setting: under `CC(C)C[C@H]1C(=O)N2CCC[C@H]2[C@]2(O)O[C@](NC(=O)[C@@H]3C[C@@H]4c5cccc6[nH]cc(c56)C[C@H]4N(C)C3)(C(C)C)C(=O)N12` stands “inactive”; under `[H+].[H+].[Hg+2].[O-]B([O-])[O-].[c-]1ccccc1`, “inactive”; under `C=CCC1([C@@H](C)CCC)C(=O)NC(=O)NC1=O`, “inactive”.
Still for that read-out and setting: under `c1ccc2c(c1)Sc1ccccc1N2C[C@@H]1CN2CCC1CC2` stands “inactive”.
Same read-out and setting: under `C[C@@H](Cc1ccccc1)NCCC(c1ccccc1)c1ccccc1` stands “inactive”.
For `CC[C@H]1[C@@H]2C[C@H]3[C@@H]4N(C)c5ccccc5[C@]45C[C@@H](C2[C@H]5O)N3[C@@H]1O` (stereo not given in full), the Potency result is “inactive”.
For the molecule `CC(N)Cc1ccc2c(c1)OCO2` (stereo not given), the Potency result is “inactive”.
Still for that read-out and setting: under `CN1c2ccccc2C(NCCCCCCC(=O)O)c2ccc(Cl)cc2S1(=O)=O` (stereo not given) stands “inactive”; under `CN[C@]1(c2ccccc2Cl)CCCCC1=O`, “inactive”.
On the same count and under the same terms, the value for `C[C@]12CC[C@@H]3c4ccc(OC(=O)N(CCCl)CCCl)cc4CC[C@H]3[C@@H]1CC[C@@H]2OP(=O)(O)O` was “inactive”; that for `CC(=O)[C@@]1(O)CC[C@H]2[C@@H]3CCC4=CC(=O)CC[C@]4(C)C3(F)[C@@H](O)C[C@@]21C` (stereo not given in full) was “inactive”.
